Data on 40 compounds can be found in PubChem BioAssay (Tox21).

“And” between values parts separate entries of the source, which are not always exact repeats. Identical values can stand only once. Inconclusive results are not listed. A call without a number means that no potency is given here. Values without a mark were called inactive. The source made the active and inactive calls. Calls come from the whole dose curve; as a rule, active = well fitted cell-killing curve with a large enough effect in the repeat runs; inconclusive = weak or mixed curves, or effect the other way; inactive = flat fitted curve, though single readings scatter.
Potency is the fitted concentration of half-maximal effect.

A short description of the test: cAMP Responsive Elements (CRE) small molecule antagonists, cell-based qHTS assay: qHTS cell viability counter screen (AID 2060913). Note: nearly all actives have a fitted effect of over 40% in size. The following applies: CRE-bla HEK293T viability, CellTiter-Glo luminescence, 5 h; series mostly up to 92.4 µM. An outline of the steps: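 CRE-bla HEK293T cells were seeded in assay medium with 10% dialyzed FBS, incubated 18 hrs at 37 C, then exposed to compounds plus 0.25 uM final NKH477 for 3 hrs. Viability was read by CellTiter-Glo luminescence after 30 min, in the same wells.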
Regarding `C=C(C)C(=O)OCCOCC`, the Potency entry is “inactive”.

Regarding `C[C@@H]1C[C@H]2[C@@H]3CCC4=CC(=O)C=C[C@]4(C)[C@@]3(F)[C@@H](O)C[C@]2(C)[C@@]1(O)C(=O)COP(=O)(O)O`, the Potency entry is “inactive”. The same measure, in the same setting: the value for `CN(C)c1ccc(C(=C2C=CC(=[N+](C)C)C=C2)c2ccccc2)cc1` was 15.4 µM (active) and 11.9 µM (active) and 10.6 µM (active); that for `CC(=O)OCC(=O)[C@@]1(O)[C@H](C)C[C@H]2[C@@H]3CCC4=CC(=O)C=C[C@]4(C)[C@@]3(F)[C@@H](O)C[C@@]21C` was “inactive”. For the compound `CC1(C)CC(OC(=O)CCCCCCCCC(=O)OC2CC(C)(C)NC(C)(C)C2)CC(C)(C)N1`, the viability change, negative = cytotoxic is -1.62% [at 18.9 µM]. Take `CC(CC=O)CC(C)(C)C` (stereo not given): the Potency result was “inactive”.

On to `Cc1ccc(S(=O)(=O)C(I)I)cc1`, for which the Potency is 61.1 µM (active). Still for that read-out and setting: the entry for `CCc1cc(S(=O)(=O)O)c2cc(C(C)C)cccc1-2` is “inactive”; for `NS(=O)(=O)c1ccc(C(=O)O)cc1` it is “inactive”. The same measure, in the same setting: the value for `C1CC(COCC2CO2)CCC1COCC1CO1` (stereo not given) was “inactive”.

Regarding `CCN(Cc1cccc(S(=O)(=O)O)c1)c1ccc(C(=C2C=CC(=[N+](CC)Cc3cccc(S(=O)(=O)O)c3)C=C2)c2ccc(O)cc2S(=O)(=O)[O-])cc1`, the Potency result is “inactive”.

For `NC(Cc1c[nH]c2ccccc12)C(=O)O` (stereo not given), the Potency result is “inactive”. As to `[O-]/[N+](=N\O)c1ccccc1`, the Potency result was “inactive”. The same measure, in the same setting: the entry for `C#CC(O)CCC` (stereo not given) is “inactive”; for `CCNC(=O)N1CCN(CCCC(c2ccc(F)cc2)c2ccc(F)cc2)CC1` it is “inactive”; for `C1CCCC1` it is “inactive”.

For the compound `Cc1ccccc1OCC(O)CO` (stereo not given), the Potency result is “inactive”. On to `CN1CCCN(C(c2ccccc2)c2ccc(Cl)cc2)CC1` (stereo not given), for which the Potency result is “inactive”.

For the compound `CC(=O)CC(=O)Nc1ccccc1`, the Potency entry is “inactive”. Still for that read-out and setting: the value for `Nc1nc(=S)c2[nH]cnc2[nH]1` was “inactive”. Still for that read-out and setting: the value for `Cc1cc2nc3ccc(=[N+](C)C)cc-3sc2cc1N` was “inactive”; that for `Cc1cc2c(cc1S(N)(=O)=O)S(=O)(=O)CCC2` was “inactive”; that for `O=C(NO)c1ccccc1` was “inactive”.

Turning to `CCC/C=C(\C=O)CC`, the Potency result is “inactive”. Consider `COC(=O)C(c1ccccc1Cl)N1CCc2sccc2C1` (stereo not given), for which the Potency entry was “inactive”. Same read-out and setting: the value for `SCCSCCS` was “inactive”. In the case of `CCCCCCOC(=O)CCC`, the Potency result is “inactive”. Regarding `CO[Si](CCCNc1ccccc1)(OC)OC`, the Potency entry is “inactive”.

Consider `O=C(OCC(COC(=O)c1cccnc1)(COC(=O)c1cccnc1)COC(=O)c1cccnc1)c1cccnc1`, for which the Potency entry was “inactive”. The same measure, in the same setting: the value for `CC(=O)OCC(=O)[C@@]1(O)CC[C@H]2[C@@H]3CCC4=CC(=O)C=C[C@]4(C)[C@H]3[C@@H](O)C[C@@]21C` was “inactive”; that for `COCCOCC(OC)OC` was “inactive”; that for `COC(Cc1ccccc1)OC` was “inactive”. Still for that read-out and setting: the entry for `CCCCNc1ccccc1` is “inactive”; for `C=CCc1ccc(O)c(OC)c1` it is “inactive”; for `O=C1N(c2ccccc2)c2ccccc2C1(Cc1ccncc1)Cc1ccncc1` it is “inactive”. Still for that read-out and setting: the figure for `CCCCCCCC[P+](CCCCCCCC)(CCCCCCCC)CCCCCCCC` is 17.1 µM (active).

Regarding `Nc1cc(S(=O)(=O)O)cc2cc(S(=O)(=O)O)cc(O)c12`, the Potency entry is “inactive”.

For `CC1CC(C)C(=O)C1=O` (stereo not given), the Potency entry is “inactive”. Same read-out and setting: the value for `CN(C/C=C/c1ccccc1)Cc1cccc2ccccc12` was 29.8 µM (active). Regarding `Oc1ccc(C2(c3ccc(O)c(C4CCCCC4)c3)CCCCC2)cc1C1CCCCC1`, the Potency was 43.3 µM (active).
